# TrxR1 inh: inhibitors of rat thioredoxin reductase 1 | AID 588453 | recombinant rTrxR1, NADPH fluorescence consumption, selenite substrate | 390,000 compounds, 1% hits | Potency, µM (titrated, usually from 114 µM), hits mostly inhibitors; note: nearly all actives have a fitted effect of over 65% in size
#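 Rat TrxR1 (90 nM in the dispensed reagent) was pre-reduced with 400 uM NADPH for 5 min at room temperature, then incubated with compound for 15 min. After 400 uM selenite was added, NADPH fluorescence (Ex 340/Em 450 nm) was followed for 8 min.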
# VDR inhibitor: vitamin D3 receptor (human) inhibition; Potency, µM, actives largely listed as inhibitors; 400,000 compounds, 0.93% hits; VDR-SRC2-3 peptide fluorescence polarization, 2 h; P11473
# Target sequence (P11473 whole entry, looked up): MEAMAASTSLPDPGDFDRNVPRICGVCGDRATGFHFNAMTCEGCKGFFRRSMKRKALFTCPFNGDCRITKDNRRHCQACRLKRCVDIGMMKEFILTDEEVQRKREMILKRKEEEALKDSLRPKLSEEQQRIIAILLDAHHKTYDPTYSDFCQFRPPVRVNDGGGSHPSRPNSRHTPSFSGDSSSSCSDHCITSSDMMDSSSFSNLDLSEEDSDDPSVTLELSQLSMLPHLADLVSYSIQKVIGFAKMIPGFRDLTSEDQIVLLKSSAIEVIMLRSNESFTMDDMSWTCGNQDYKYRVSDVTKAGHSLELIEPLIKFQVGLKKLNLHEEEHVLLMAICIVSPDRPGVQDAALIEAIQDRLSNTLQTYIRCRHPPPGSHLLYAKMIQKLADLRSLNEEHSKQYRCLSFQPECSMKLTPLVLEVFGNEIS
#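 VDR–SRC2-3 interaction, FP format. Cmpds 23 nl via pintool, brief spin, 2 h ambient incubation.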
# TrxR1 substrate: rat thioredoxin reductase 1 substrate activity | purified TrxR1 substrate turnover, NADPH consumption readout | Potency, µM (top dose mostly 114 µM) | 390,000 compounds, 0.01% hits | AID 588456 | O89049; note: nearly all actives have a fitted effect of over 50% in size
#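 Rat TrxR1, dispensed at 90 nM, was prereduced with 400 uM NADPH (final) for 5 min at ~22 deg C, then incubated with compound 15 min before 400 uM selenite. A first-read NADPH fluorescence drop versus no-compound background flagged substrates.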
# KAT2A inh: inhibitors of human GCN5L2 histone acetyltransferase. GCN5L2 HAT assay, ThioGlo1 CoA-SH fluorescence. Q92830. Potency, µM (doses to about 58.9 µM), actives largely listed as inhibitors. 390,000 compounds, 0.21% hits
#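 qHTS, 1536-well. 20nM enzyme, pH 7.5 HEPES/EDTA/Tween-20 buffer; 15 min compound preinc., RT. Start: 75uM H3(1-25), 70uM AcCoA, 50uM ThioGlo1. Read Ex340/Em540 at t=0 (autofluorescence flag) and t=20 min.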
# Hits are given with their value; – = inactive; ? = inconclusive; · = not tested or not shown; [ ] = another dose, or the depositor's remark. Rows were chosen to be rich in hits. Some 1.8% of all compounds tested hit in one or more screens of this group. Calls come from the whole dose curve; as a rule, active = well fitted curve in the direction sought with a large enough effect; inconclusive = small, poorly fitted or top-dose-only effect, or another doubt; inactive = no such curve, though single readings can be large; an effect the other way counts as inactive or inconclusive.
SMILES,TrxR1 inh,VDR inhibitor,TrxR1 substrate,KAT2A inh
CC1=C(/C=C/C(C)=C/C=C/C(C)=C/CO)C(C)(C)CCC1,50.1µM,?,–,·
CC[C@H]1[C@@H]2C=C[C@@H]3[C@H]4C/C=C\C(=O)NCCC[C@@H]5NC(=O)C(=C5O)C(=O)CC[C@@H]4C[C@@H]3[C@H]2C[C@H]1C,·,40µM,·,–
CCC(C)Sc1ccc(-c2nc3cnccn3c2NC2CCCCC2)cc1 (configuration not stated),–,–,–,28.2µM
COCCN(CCOC)Cc1c(O)ccc2c1O/C(=C\c1ccc(C)o1)C2=O,50.1µM,–,?,–
c1ccc(-n2cnnn2)cc1,·,–,·,·
CCCCCCCCCC[n+]1ccc(/C=C/c2c(C)[nH]c3ccccc23)cc1,?,·,–,·
COC(=O)C1C(=O)C(C(=O)/C=C/c2ccccc2)C(=O)CC1(C)C (configuration not stated),–,–,–,–
C=C1C(=O)[C@@]23[C@H](O)C[C@@H]4C(C)(C)CC[C@H](O)[C@@]4(C)[C@@H]2CC[C@@H]1[C@H]3O,14.1µM,?,–,–
Cc1csc(C)[n+]1CCC1CCCCC1,–,·,–,·
COc1cccc(-c2ccc3c(N)c(C(=O)c4ccc(Cl)cc4)sc3n2)c1,–,–,–,–
COc1cc(OC)c(/C=C/c2nc3ccccc3o2)c(OC)c1,–,·,–,·
O=C(CS(=O)Cc1ccco1)NCC=CCOc1cc(CN2CCCCC2)ccn1 (configuration not stated),·,?,·,–
CCCn1nc2cc(C(=O)NC3CCCc4ccccc43)ccc2c1OCC (configuration not stated),–,–,–,10µM
O=C(CCNc1ccc(Br)cc1)c1cccc([N+](=O)[O-])c1,15.8µM,89.1µM,–,–
COc1cccc(OC)c1-c1cc(C(=O)NC2(C(=O)O)C3CC4CC(C3)CC2C4)nn1-c1ccc(C(=O)N(C)CCCN(C)C)cc1C(C)C (configuration not stated),·,–,·,–
CCn1c(=O)c([N+](=O)[O-])c(Cl)c2ccccc21,2.5µM,?,–,–
CC(=O)OCC1=C(C(=O)O)N2C(=O)C(NC(=O)CCn3nc(C)c(Cl)c3C)C2SC1 (configuration not stated),–,–,–,–
O=C1ON=C(c2ccccc2)/C1=C/c1ccc(O)c(O)c1,?,45µM,–[2.29 µM],–
Nc1c(S(=O)(=O)O)cc(NC(=O)c2ccccc2)c2c1C(=O)c1ccccc1C2=O,–,?,–,–
CCC(=O)Nc1ccc2c(c1)nc(CN1CCN(C(C)=O)CC1)n2C,–,–,–,31.6µM
c1ccc(CNc2nc(-c3ccoc3)nc3ccccc23)cc1,·,32µM,·,–
CN(C)CCCNCC(=O)c1c(-c2ccccc2)n(C)c2ccccc12,–,79µM,–,–
Cc1cccc(NC(=O)CCc2c(C)nc3c(c(C)nn3C(C)(C)C)c2C)c1C,–,–,–,–
Cn1sc(=O)n(Cc2ccccc2)c1=O,·,5.01µM,·,20µM
COCCn1nnnc1C(c1cc2cc(C)cc(C)c2[nH]c1=O)N1CCN(c2ccccc2F)CC1 (configuration not stated),?,–,–,–
SMILES,TrxR1 inh,VDR inhibitor,TrxR1 substrate,KAT2A inh
Cc1cc[n+](CC(=O)c2ccc(F)cc2)c2ccccc12,–,·,–,·
Cc1ccc(S(=O)(=O)/N=C2/NC(=O)/C(=C\c3ccccc3)S2)cc1,–,79µM,–,?
COC(=O)CSc1[nH]c2ccc(F)cc2c1[N+](=O)[O-],35µM,?,–,–
CCN(CC)c1ccc(/C=C2\SC(=O)N(C(C)C)C2=O)o1,3.98µM,31.6µM,–,–
O=C(/C=C/c1ccco1)N(Cc1ccc(Cl)cc1)C1CCS(=O)(=O)C1 (configuration not stated),25µM,–,–,–
C=C(CN(C)C)C(=O)c1ccc(OC2OC(COC(C)=O)C(OC(C)=O)C(OC(C)=O)C2OC(C)=O)cc1 (configuration not stated),2.8µM,40µM,–[11.4 µM],·
CCOC(=O)c1c(-c2ccc(C)o2)csc1NC(=S)NC(=O)N(C)C,11.2µM,?,–,–
CC(=O)/C=C(\C)Nc1ccc(-c2cnc(-c3ccccc3)o2)cc1,–,–,–,28µM
COC(=O)/C(=C\c1ccc([N+](=O)[O-])o1)NC(=O)c1ccccc1,31.6µM,–,–,–
Cc1ccc(C(=O)c2cc([N+](=O)[O-])ccc2N2CCCCC2)cc1,–,–,–,–
O=C(Nc1cccc(NC(=O)c2ccc3c(c2)OCO3)c1)c1ccccc1,–,–,–,–
O=C(Nc1ncnc2nc[nH]c12)c1ccccc1,–,–,–,·
O=c1c2ccccc2sn1-c1ccccc1,–,3.98µM,–,1µM
CN(Cc1ccco1)c1cc(-c2ccc3c(c2)OCO3)ncn1,·,22.4µM,·,28.2µM
O=C(/C(=C/c1cccnc1)n1ccnc1)c1ccc(Cl)cc1Cl,–,50µM,–,–
CCNC(=O)C/C(C)=N/NC(=O)C12CC3CC(CC(C3)C1)C2,25.1µM,–,–,–
COc1cc(OC)c(NC(=O)Nc2cc(C)on2)cc1Cl,·,–,·,–
CNCc1cc2ccc(C)cc2[nH]c1=O,25.1µM,–,–,–
Nc1cccc2c1C(=O)N(C(=O)/C=C/c1cccc(F)c1)C2=O,28.2µM,39.8µM,–,–
Cn1cnc([N+](=O)[O-])c1S(=O)(=O)Oc1cccc2ccccc12,?,?,–,·
O=C(N/N=C/C=C/c1ccco1)c1cccnc1,5.62µM,?,–,–
Cc1ccc(N2CCN(C(=O)c3cnn(-c4ccc(F)cc4F)c3C3CCN(C(=O)OC(C)(C)C)CC3)CC2)c(C)c1,–,–,–,–
COc1ccc(C(=O)COC(=O)Cn2nnc3ccccc32)cc1Br,–,–,–,–
CCOC(=O)/C(C#N)=C\c1ccc(OC)c(OC)c1,–,–,–,–
Cc1ccc(NC(=O)C2CCCN(S(=O)(=O)c3ccc4c(c3)CCCC(=O)N4)C2)cc1Cl (configuration not stated),–,–,–,–
SMILES,TrxR1 inh,VDR inhibitor,TrxR1 substrate,KAT2A inh
CCc1ccc(CNC(=O)c2ccc3nc(SCc4ccc(F)cc4)n(C)c3c2)cc1,–,–,–,–
O=C1ON=C(c2cccc([N+](=O)[O-])c2)/C1=C/c1ccc(O)cc1,7.9µM,?,–,–
CCCCCCCCCCCCCCCCOC(=O)N1CCN(/[N+]([O-])=N/Oc2ccc([N+](=O)[O-])cc2[N+](C)=O)CC1,–,·,–[0.457 µM],·
Cc1ccc(NCCC(=O)c2cccc([N+](=O)[O-])c2)cc1,3.55µM,–,–,–
CN(C)c1ccc(NC(=O)c2ccc(N3CCOCC3)nc2)cc1,–,79µM,–,?
FC(F)(F)c1ccccc1-c1nccc(-n2ccnc2)n1,·,45µM,·,?
CN(c1ccc(/C=C/c2ccccc2)cc1)P1(=O)NCCCO1 (configuration not stated),–,·,–,·
Cc1cccn2cc(CCNC(=O)c3ccco3)nc12,–,–,–,–
S=C(NCCCc1cnc[nH]1)NCCCN(Cc1ccc(Cl)cc1)c1ccc(-c2ccccc2)cn1,89µM,–,–,·
Clc1ccccc1-c1nccc(-n2ccnc2)n1,·,?,·,–

# Screens: PubChem, National Center for Advancing Translational Sciences (NCATS)
